From PubChem
RmlCD inh mix: inhibitors of RmlC and RmlD coupled enzymes; 110,000 compounds, 0.39% hits; RmlC/RmlD coupled enzyme inhibition, 384-well mixture HTS; inhibition, % at 5.5 µM; in the data active = inhibition above about 30%, passing the limit was not always enough; inconclusive = no clear call, values can overlap the other calls
HIV RNase H inh-1: blocks HIV-1 RNase H cleavage of RNA/DNA duplex; RT-RNase H RNA/DNA duplex cleavage, fluorescence; inhibition, % at 10 µM; 65,000 compounds, 1.9% hits; AID 565; in the data active = inhibition above about 50%
HIV RNase H inh-2: confirmation of HIV-1 reverse transcriptase RNase H inhibitors; shares compounds with HIV RNase H inh-1; Recombinant RT RNase H, fluorescent RNA/DNA duplex cleavage; inhibition, % at 10 µM; 1,000 compounds, 39% hits; AID 651; in the data active = inhibition above about 48%; inconclusive = no clear call, values can overlap the other calls
RmlCD artifact: shows fluorescent artifact in RmlC/RmlD assay, dose-response counter-screen | shares compounds with RmlCD inh mix | RmlC/RmlD assay fluorescence artifact counter-screen | calls only | 360 compounds, 96% hits | AID 1696; call rule not given here;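 note: compound alone with no enzyme and no substrates present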
Of the large screens only hits and unclear results are named; the others gave an inactive call (follow-up assays come after a bar, where shown). The sample as a whole holds a higher share of hits than the screen did.

c1ccc2sc(N3CCOCC3)nc2c1	none (no result: HIV RNase H inh-1)
O=c1[nH]c(=O)n(Cc2ccco2)c2c1C(C(F)(F)F)(C(F)(F)F)N=C(C1CCCCC1)N2	HIV RNase H inh-1 69.6 | HIV RNase H inh-2 inactive
CC(C)C(c1nnnn1C1CCCCC1)N1CCc2ccccc21 (configuration not stated)	none (no result: HIV RNase H inh-1)
CCc1cc(=O)oc2c(C)c(OCC(=O)N3CCCc4ccccc43)ccc12	none (no result: HIV RNase H inh-1)
COc1ccc2cc3cc(C(=O)NCCN4CCN(c5ccccc5F)CC4)oc3nc2c1	none (no result: RmlCD inh mix) | RmlCD artifact inactive
CC(C)OC(=O)c1nn2c(C(F)(F)F)cc(-c3ccco3)nc2c1Cl	none (no result: HIV RNase H inh-1)
COc1ccc(C2=NN(C(C#N)c3ccc(OC)c(OC)c3)C(c3ccccc3)C2)cc1 (configuration not stated)	none (no result: HIV RNase H inh-1)
Oc1ccccc1/C=N/c1c(-c2ccco2)nc2ccccn12	RmlCD inh mix 39 | RmlCD artifact active
COc1ccc(-n2nnnc2Sc2ccc(S(=O)(=O)N3CCOCC3)cn2)cc1	HIV RNase H inh-1 86
CC1Cc2ccccc2N1Cc1nc2cc(Cl)ccc2c(=O)[nH]1 (configuration not stated)	none (no result: HIV RNase H inh-1)
O=C1CNC(=O)/C1=C/c1ccc(O)cc1	none (no result: HIV RNase H inh-1)
CC1(c2nnc(-c3cccc(Cl)c3)o2)CC(c2ccc(Br)cc2)=NO1 (configuration not stated)	none (no result: HIV RNase H inh-1)
O=C1CCCN1CC(O)CS(=O)(=O)c1ccc(Cl)cc1 (configuration not stated)	none (no result: HIV RNase H inh-1)
C=C(C)C(=O)Nc1ccc(OC(F)(F)C(F)F)c(NC(=O)C(=C)C)c1	none (no result: HIV RNase H inh-1)
COc1ccc2c(c1)c1ncn(CCCN3CCOCC3)c(=O)c1n2C	RmlCD inh mix 106 (no result: HIV RNase H inh-1) | RmlCD artifact active
C=CCn1c(CCC(=O)O)ccc1-c1ccccc1	none
Cc1nc2cc(C(=O)O)ccc2s1	none
COc1ccc(-n2ncc3c(N4CCN(c5cc(C)ccc5C)CC4)ncnc32)cc1	HIV RNase H inh-1 54.0 | HIV RNase H inh-2 inactive
COCCCn1c(=O)/c(=C\c2ccc(OC(F)F)c(OC)c2)s/c1=C(/C#N)C(=O)NCCOC	none (no result: RmlCD inh mix, HIV RNase H inh-1) | RmlCD artifact inactive
COc1ccc2nc(S(=O)Cc3ncc(C)c(OC)c3C)[nH]c2c1 (configuration not stated)	HIV RNase H inh-1 76.2 | HIV RNase H inh-2 inactive
CCCNC(=O)c1ccc(CNc2c(N3CCC(C(=O)OCC)CC3)c(=O)c2=O)cc1	none
O=C(Nc1ccc(F)cc1)Nc1nnc(-c2ccncc2)s1	none (no result: HIV RNase H inh-1)
O=C(Cn1c(NCCCO)nc2ccccc21)c1cccs1	none
CC1CN(S(=O)(=O)c2cccc(C(=O)OCc3cc(=O)oc4cc(O)ccc34)c2)CC(C)O1 (configuration not stated)	RmlCD inh mix 82
O=C(Nc1cn(-c2ccccc2)nc1-c1cccs1)c1ccco1	none
Cc1nc2ccc(C(=O)O)cc2c2c1CC(C)S2 (configuration not stated)	HIV RNase H inh-1 63
O=C(Nc1nc(NC(=O)c2ccco2)n(-c2ccccc2)n1)c1ccccc1	RmlCD inh mix 138, HIV RNase H inh-1 53 | HIV RNase H inh-2 inactive | RmlCD artifact active
CCCCOc1ccc(CNC(=S)N/N=C/c2ccc(OC)c(OC)c2)cc1	none (no result: HIV RNase H inh-1)
Cc1cc2c(c(=O)n1C)C(Cc1ccccc1)C(C#N)=C(N)O2 (configuration not stated)	none
C#CC(C)(CC)NC(=O)Cn1nnc(-c2ccc(S(C)(=O)=O)cc2)n1 (configuration not stated)	none
COc1ccc(F)cc1CN1CCN(c2cc(C)nc3c4c(C)cc(C)nc4nn23)CC1	RmlCD inh mix 50
COCCN(C(=O)c1cccc(OC)c1)c1nnc(-c2ccncc2)s1	none
Cn1c(C(=O)N2CCc3ccccc3C2)cc2c(=O)n3ccccc3nc21	RmlCD inh mix 103 | RmlCD artifact active
Cc1ccc(F)c(NC(=O)C2CCCCC2C(=O)O)c1 (configuration not stated)	none
CCn1c(CSc2nc3ccccc3s2)nnc1SCC(=O)c1ccc(O)c(O)c1	none (no result: HIV RNase H inh-1)
CCCCCCCCCCCCN1[C@@H](CC(=O)O)c2cc(F)ccc2S1(=O)=O	none (no result: HIV RNase H inh-1)
COC(=O)CN1C(=S)N(Cc2ccccc2)C(=O)C1CC(=O)Nc1ccc(Br)cc1 (configuration not stated)	none (no result: HIV RNase H inh-1)
COC(=O)C1=C(CCc2ccccc2)NC(=O)NC1c1ccc(Cl)cc1 (configuration not stated)	none (no result: HIV RNase H inh-1)
CCn1c(=O)cc(OCC(=O)Nc2ccccc2C#N)c2ccccc21	none
CN(C(=O)CSc1nc2ccccc2n1CCc1ccccc1)C1CCS(=O)(=O)C1 (configuration not stated)	HIV RNase H inh-1 85.9 | HIV RNase H inh-2 inactive
C=CCn1c(SCC(=O)c2ccc(O)c(O)c2)nnc1-c1ccccc1OC	HIV RNase H inh-1 84.6 | HIV RNase H inh-2 62.2
O=C1Nc2cc(Cl)ccc2Nc2cscc21	none (no result: HIV RNase H inh-1)
COc1ccc(C(=O)Nc2oc(-c3ccccc3)c(-c3ccccc3)c2C#N)cc1OC	HIV RNase H inh-1 62.3 | HIV RNase H inh-2 inconclusive
Cn1c(/C=N/n2cnnc2)nc2ccccc21	RmlCD inh mix 44 | RmlCD artifact active
COC(=O)Cc1c(C)c2c(OCc3nn[nH]n3)cc(C)cc2oc1=O	RmlCD inh mix 38 | RmlCD artifact active
CC1(C)CC(=O)C2=C(C1)N(c1cccc(O)c1)C1=C(C2)C(=O)CC(C)(C)C1	RmlCD inh mix 39
COc1ccc(CNC(=O)C2COc3ccccc3O2)c(OC)c1 (configuration not stated)	none (no result: RmlCD inh mix)
CC(=O)NC(=S)Nc1ccc(-c2nc3ccc(C)cc3s2)cc1	none (no result: HIV RNase H inh-1)
CCCCc1cc(=O)oc2c(CN(C)C)c(O)c(Cl)cc12	RmlCD inh mix 70
O=C(CCn1cnc2ccccc2c1=O)Nc1ccc(S(=O)(=O)N2CCCC2)cc1	none
CC(=O)c1ccc(NS(=O)(=O)c2cccc(C)c2)cc1	none
CC(c1ccccc1)C1C(C#N)=C(N)SC(N)=C1C#N (configuration not stated)	none
CCCOC(=O)c1ccc(NC(=O)c2cc(OC)c(OC)c(OC)c2Br)cc1	none (no result: HIV RNase H inh-1)
COc1ccc(CN(CCN2CCOCC2)C(=O)c2c(F)cccc2F)cc1OC	HIV RNase H inh-1 62
CN(C)S(=O)(=O)c1ccc(-c2cn3ccccc3n2)cc1	RmlCD inh mix 40 (no result: HIV RNase H inh-1) | RmlCD artifact active
O=C(NNC(=O)c1cc(-c2ccco2)nc2ccccc12)c1ccccc1	none (no result: RmlCD inh mix, HIV RNase H inh-1) | RmlCD artifact active
Nc1ccc(-c2nc3c(Cl)cc(N)cc3[nH]2)cc1	RmlCD inh mix 50 | RmlCD artifact active
CCOc1ccc2nc(NS(=O)(=O)Cc3ccccc3)sc2c1	none (no result: HIV RNase H inh-1)
CN(C(=O)CSc1nnc2ccccn12)C1CCS(=O)(=O)C1 (configuration not stated)	none (no result: HIV RNase H inh-1)
N#Cc1c(N)oc(-c2ccco2)c1-c1ccco1	none
O=C(CSc1nc2c(c(=O)[nH]1)CCCC2)Nc1ccc(Cl)cc1F	none
COc1ccc2cc3cc(C(=O)Nc4ccccc4N4CCN(C)CC4)oc3nc2c1	none
CC(C)C(C)(C#N)NC(=O)CSc1nnc(-c2ccccc2)o1 (configuration not stated)	none (no result: HIV RNase H inh-1)
Cc1cccc(-c2nnc3n2N=C(c2ccc(Br)cc2)CS3)c1	none
COCCCn1c(Cc2ccccc2)nnc1SCC(=O)N1CCCCC1	none
O=C(NCCN1CCOCC1)c1ccc2c(c1)N(Cc1ccccc1)CCS2	none
O=C(c1cccs1)N(Cc1ccccn1)Cc1ccco1	none
O=c1[nH]c(=O)n(Cc2ccco2)c2c1C(C(F)(F)F)(C(F)(F)F)N=C(CCC1CCCCC1)N2	none (no result: HIV RNase H inh-1)
